{"source": "PubChem BioAssay AID2061304", "about": "(National Center for Advancing Translational Sciences (NCATS), 2025)", "note": "Results filed as inconclusive are left out. The source made the active and inactive calls. Calls come from the whole dose curve; as a rule, active = well fitted inhibition curve with a large enough effect; inconclusive = small, poorly fitted or top-dose-only effect; inactive = flat fitted curve, though single readings scatter. Square brackets hold non-standard residues; d marks the D form. Peptide text beside a SMILES is read from it. Dolaproine = CO[C@@H]([C@@H]1CCCN1)[C@@H](C)C(=O)O; Dil = CC[C@H](C)[C@H](NC)[C@@H](CC(=O)O)OC; NMeV = CN[C@H](C(=O)O)C(C)C"}
{"test": "Identification of antibody-drug conjugate (ADC) payloads which are substrates of ATP-binding cassette drug efflux transporters: ABCB1-HeLa-KB-8-5-11 cell line", "settings": "KB-8-5-11 (P-gp overexpressing HeLa) viability, CellTiter-Glo, 48 h; series mostly up to 31.4 µM", "description": "Antibody-drug conjugates (ADCs) feature an antibody recognizing a specific protein joined to a potent toxic payload. Numerous antibody-drug conjugates have received FDA approval; however, clinical resistance arises. Resistance mechanisms include decreased expression or mutation of the antibody target, impaired payload release, or increased expression of ATP-binding cassette (ABC) efflux transporters associated with multidrug resistance. We therefore sought to characterize the interaction of ABC multidrug transporters with ADC payloads. We performed a high-throughput screen with 27 common ADC payloads using cells lines expressing ABC transporters P-glycoprotein (P-gp, encoded by ABCB1) or ABCG2 (encoded by ABCG2). Confirmatory assays were also performed using cells transfected to express P-gp, ABCG2, or MRP1 (encoded by ABCC1). Several commonly used ADC payloads were substrates of P-gp, including calicheamicin gamma1, monomethyl auristatin E, DM1, and DM4. All the pyrrolobenzodiazepines tested - SJG136, SGD-1882, SG2057, and SG3199 - were substrates of P-gp, ABCG2, and MRP1. […] These findings highlight the risk of transporter-mediated resistance with certain ADC payloads and underscore the importance of selecting payloads that evade ABC transporter recognition in future ADC development.\nHEK-293 cells were transfected with empty vector (pcDNA) or vector containing the human ABCB1 (MDR-19), ABCG2 (R-5), or ABCC1 gene (MRP1) and were maintained in EMEM with 2 mg/mL G418 added to maintain transporter expression. The HeLa derivative KB-3-1 and the P-gp overexpressing KB-8-5-11 subline were maintained in DMEM; KB-8-5-11 additionally received 100 ng/mL colchicine. H460 parental cells were obtained from the Division of Cancer Treatment and Diagnosis Tumor Repository, National Cancer Institute at Frederick, MD and were cultured in RPMI. The ABCG2 expressing subline H460 MX20 was generated by selecting H460 cells in 20 nM mitoxantrone. Media in all cases was supplemented with 10% FBS and 1% penicillin-streptomycin. We explored 27 common ADC payloads, in two orthogonal, paired cell line sets-a drug selected and transfected set for each transporter--to identify substrates of the ABC transporters P-gp and ABCG2. Compounds were sourced from Levena Biopharma (San Diego, CA), Selleck Chem (Houston, TX), ChemieTek (Indianapolis, IN), or Microsource Discovery Systems (Gaylordsville, CT). Screening was performed as previously described. Briefly, cells were plated at a density of 500 cells/well in 1536 well plates with compounds added using a 1536-head pin tool (Kalypsys, San Diego CA). Cells were incubated with cytotoxic drugs and processed with CellTiter Glo reagent (Promega, Madison, WI) to determine viability after 48 hours. P-gp substrates were identified by comparing compound activity between paired sets of low-expressing (sensitive) and over-expressing (resistant) cell lines."}
{"smiles": "COC(=O)c1cc2c3c(cc(O)c2[nH]1)N(C(=O)c1cc2cc(OC)c(OC)c(OC)c2[nH]1)CC3CCl", "note": "(stereo not drawn)", "Potency": "0.6 nM (active)"}
{"smiles": "COc1cccc2c1C(=O)c1c(O)c3c(c(O)c1C2=O)C[C@@](O)(C(=O)CO)C[C@@H]3O[C@H]1C[C@H]2[C@H](O[C@@H]3[C@@H](OC)OCCN32)[C@H](C)O1", "Potency": "0.2 nM (active)"}
{"smiles": "COc1cccc2c1C(=O)c1c(O)c3c(c(O)c1C2=O)C[C@@](O)(C(=O)CO)C[C@@H]3O[C@H]1C[C@H](N)[C@H](O)[C@H](C)O1", "Potency": "16700 nM (active)"}
{"smiles": "CCc1c2c(nc3ccc(O)cc13)-c1cc3c(c(=O)n1C2)COC(=O)[C@]3(O)CC", "Potency": "1330 nM (active)"}
{"smiles": "CC[C@H](C)[C@@H]([C@@H](CC(=O)N1CCC[C@H]1[C@H](OC)[C@@H](C)C(=O)N[C@@H](Cc1ccccc1)C(=O)O)OC)N(C)C(=O)[C@@H](NC(=O)[C@@H](NC)C(C)C)C(C)C", "note": "(H-[NMeV]V[Dil][Dolaproine]F-OH)", "Potency": "265 nM (active)"}
{"smiles": "COc1ccc(C2=CN3C(=O)c4cc(OC)c(OCCCOc5cc6c(cc5OC)C(=O)N5C=C(c7ccc(N)cc7)C[C@@H]5C=N6)cc4N=C[C@H]3C2)cc1", "Potency": "inactive"}
{"smiles": "CC[C@H](C)[C@@H]([C@H](N)CC(=O)N1CCC[C@H]1[C@H](OC)[C@@H](C)C(=O)N[C@@H](Cc1ccccc1)c1nccs1)N(C)C(=O)[C@@H](NC(=O)[C@H](C(C)C)N(C)C)C(C)C", "Potency": "6.7 nM (active)"}
{"smiles": "COc1cc2cc(c1Cl)N(C)C(=O)C[C@H](O)[C@]1(C)O[C@H]1[C@H](C)C1C[C@@](O)(NC(=O)O1)[C@H](OC)/C=C/C=C(\\C)C2", "Potency": "13300 nM (active)"}
{"smiles": "CC[C@]1(O)CC2CN(CCc3c([nH]c4ccccc34)[C@@](C(=O)OC)(c3cc4c(cc3OC)N(C)[C@H]3[C@@](O)(C(=O)OC)[C@H](OC(C)=O)[C@]5(CC)C=CCN6CC[C@]43[C@@H]65)C2)C1", "note": "(stereo partly drawn)", "Potency": "298 nM (active)"}
{"smiles": "CCN[C@H]1CO[C@@H](O[C@H]2[C@H](O[C@H]3C#C/C=C\\C#C[C@]4(O)CC(=O)C(NC(=O)OC)=C3/C4=C\\CSSSC)O[C@H](C)[C@@H](NO[C@H]3C[C@H](O)[C@H](SC(=O)c4c(C)c(I)c(O[C@@H]5O[C@@H](C)[C@H](O)[C@@H](OC)[C@H]5O)c(OC)c4OC)[C@@H](C)O3)[C@@H]2O)C[C@@H]1OC", "Potency": "420 nM (active)"}
{"smiles": "CC(C)(C)OC(=O)Nc1ccc2[nH]c(C(=O)N3C[C@@H](CCl)c4c3cc(O)c3ccccc43)cc2c1", "Potency": "9.4 nM (active)"}
{"smiles": "CC[C@H](C)[C@@H]([C@H](N)CC(=O)N1CCC[C@H]1[C@H](OC)[C@@H](C)C(=O)N[C@@H](Cc1ccccc1)c1nccs1)N(C)C(=O)[C@@H](NC(=O)[C@@H](NC)C(C)C)C(C)C", "Potency": "1.9 nM (active)"}
{"smiles": "CN(C)CCOc1ccc2[nH]c(C(=O)N3C[C@@H](CCl)c4c3cc(O)c3ccccc43)cc2c1", "Potency": "0.7 nM (active)"}
